Sampled rows, rich in hits. Any-hit rate of the full collection: about 9%.
JMJD2A Tudor inh – inhibitors of human JMJD2A Tudor domain; O75164; AlphaScreen JMJD2A-Tudor / H3K4me3 peptide binding; Potency, µM (series often up to 114 µM), for the others: top-dose activity change, negative = inhibition, actives largely listed as inhibitors; actives 4.4% (n = 390,000); further: on the % scale 0 is the no-effect control and ±100 the full control effect; nearly all actives have a fitted effect of over 50% in size
G9a inh – blocks human histone lysine methyltransferase G9a | Q96KQ7 | G9a H3K9 monomethylation, AlphaScreen, 2 h | Potency, µM (doses to about 102 µM), for inactives: at the top dose activity, negative = inhibition, most hits filed as inhibitors | actives 8.8% (n = 350,000) | AID 504332; further: on the % scale 0 is the no-effect control and ±100 the full control effect; nearly all actives have a fitted effect of over 75% in size
Target sequence (Q96KQ7 913-1193 limits assumed): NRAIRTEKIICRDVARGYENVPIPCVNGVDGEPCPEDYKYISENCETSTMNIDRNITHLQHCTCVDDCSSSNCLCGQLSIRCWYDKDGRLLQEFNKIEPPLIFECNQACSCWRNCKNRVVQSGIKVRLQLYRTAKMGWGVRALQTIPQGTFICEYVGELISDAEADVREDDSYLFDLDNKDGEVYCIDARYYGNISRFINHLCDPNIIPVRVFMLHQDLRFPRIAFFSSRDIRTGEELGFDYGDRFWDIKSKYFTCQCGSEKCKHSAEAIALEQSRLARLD
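Compounds were preincubated with 20 nM G9a for 15 min, after which biotinylated H3K9 peptide (500 nM) and SAM (20 uM) started a 2 h room-temperature reaction. Monomethylated product was quantified by antibody-based AlphaScreen chemiluminescence.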
BAZ2B block – inhibitors of human BAZ2B bromodomain | Q9UIF8 | AlphaScreen BAZ2B-H3K14Ac peptide displacement | AID 504333 | actives 4.4% (n = 360,000) | Potency, µM (doses to about 114 µM), for inactives: at the highest dose activity change, negative = inhibition, hits mostly inhibitors; further: on the % scale 0 is the no-effect control and ±100 the full control effect; nearly all actives have a fitted effect of over 60% in size
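Compounds, titrated to a top concentration of 110 uM, were incubated 30 min at room temperature with preformed BAZ2B/acetyl-K14 H3 peptide complex (50 nM each). Proximity signal was measured by AlphaScreen after 20 min with beads.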
HP1b chromo inh – inhibitors of HP1-beta chromodomain binding to methylated histone tails; P83916; Potency, µM (series often up to 114 µM), inactives show at the highest dose activity change, negative = inhibition, actives largely listed as inhibitors; actives 0.56% (n = 390,000); AlphaScreen HP1-beta / biotin-H3K9me3 peptide binding; further: nearly all actives have a fitted effect of over 70% in size
Target sequence (P83916 whole entry, looked up): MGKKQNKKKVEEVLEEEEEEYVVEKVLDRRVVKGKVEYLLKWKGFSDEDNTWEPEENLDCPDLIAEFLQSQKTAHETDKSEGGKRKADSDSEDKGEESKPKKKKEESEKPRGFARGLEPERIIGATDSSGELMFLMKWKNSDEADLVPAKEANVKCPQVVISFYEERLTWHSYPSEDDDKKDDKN
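HP1-beta protein (50 nM final) preincubated 30 min at room temperature with biotinylated H3(1-18)K9me3 peptide (50 nM) in PBS pH 7.4, 0.01% Tween-20, then compound added for 30 min. AlphaScreen streptavidin donor/nickel chelate acceptor beads (10 ug/mL final), 30 min dark, luminescence read.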
PLK1 PBD inh – PLK1 (human) polo-box domain binding inhibition | Potency, µM, for the others: max response, negative = inhibition, most hits filed as inhibitors | P53350 | actives 2.8% (n = 360,000) | AID 720504 | Plk1 PBD binding of FITC phosphopeptide, fluorescence polarization; further: series mostly up to about 57 µM; on the % scale 0 is the no-effect control and ±100 the full control effect; nearly all actives have a fitted effect of over 65% in size
12-LOX inh – ALOX12 (human) lipoxygenase inhibition | P18054 | purified 12hLO, xylenol orange hydroperoxide absorbance | Potency, µM (highest dose often 108 µM), for inactives: top-dose activity change, negative = inhibition, hits mostly inhibitors | actives 1.1% (n = 580,000) | AID 1671190; further: on the % scale 0 is the no-effect control and ±100 the full control effect
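Purified human 12hLO at 150 nM in 25 mM Hepes, 0.01% Triton X-100, pH 7.0, preincubated 15 min at room temperature with compound. Reaction started with 40 uM arachidonic acid, 30 min at room temperature. Hydroperoxide measured by Fe-xylenol orange, 573/405 nm absorbance ratio.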
* = called active by the depositor; ? = inconclusive; nt = no result given; ! = not confirmed by another sample; [ ] = dose if it differs, or a comment. The call rests on the fitted dose curve; in most records, active means well fitted curve in the direction sought with a large enough effect; inconclusive means small, poorly fitted or top-dose-only effect, or another doubt; inactive means no such curve, though single readings can be large; an effect the other way counts as inactive or inconclusive. Potency means the concentration at half of the fitted maximal effect.

SMILES	JMJD2A Tudor inh	G9a inh	BAZ2B block	HP1b chromo inh	PLK1 PBD inh	12-LOX inh
CCOc1ccc(-c2nnc(SCC(=O)Nc3ccc(C)cc3C)o2)cc1	79µM*	-6%[59 µM]	-4%	27%	nt	1%
O=S(=O)(c1ccc2nc(N3CCN(c4ccccc4F)CC3)ccc2c1)N1CCCCC1	5%	18µM*	-16%	17%[57 µM]	4%	?
O=C(NCCCCNC(=O)c1ccccc1F)c1ccccc1F	-10%	30%	-2%	23%	-18%	0%
O=C(CCCc1nc2ccccc2s1)NC1CCC2CCCCC2C1 (configuration not stated)	nt	nt	nt	nt	nt	-65%
Cc1ccc(S(=O)(=O)c2nc(S(C)(=O)=O)sc2NCC2CCCO2)cc1 (configuration not stated)	-15%	-9%	4%	39%	-7%	152%
COC(=O)c1ccccc1NC(=O)c1cn(-c2ccc(C)c(C)c2)c(=O)c2ccccc12	-28%	17%	-6%	?	0%	-14%
CCSc1ccccc1C(=O)Nc1cc(OC)c(OC)c(OC)c1	-33%	3.5µM*	-13%	10%	-15%	?
COc1cccc(C2C3=C(N=C4SCC(=O)N42)c2ccccc2CC3)c1OC (configuration not stated)	-27%	-27%[12.7 µM]	-39%	7%	-5%	-4%
COc1ccc(C2/C=C\CN(C(=O)c3ccccc3)C(Cc3ccccc3)C(=O)N2Cc2ccc(F)cc2)cc1 (configuration not stated)	-21%	nt	nt	6%	nt	nt
CCCN(C(=O)c1ccco1)c1nnc(-c2ccncc2)s1	-9%	?	7%	54%	-6%	?
OC(COC1CCCCC1)CN1CCCCC1 (configuration not stated)	79µM*	7.9µM*	56µM*	-20%	-2%	-20%
O=C(CN1C(=O)C(c2ccccc2)Oc2cccnc21)NCc1ccccc1F (configuration not stated)	20µM*	-7%[59 µM]	-23%	18%	7.5µM*	-2%
COc1cccc(C(=O)Nc2ccc(NC(=O)C3CC3)nc2)c1	-15%	40µM*	-10%	-11%	-4%	?
S=C(NCCCN(Cc1ccc(Cl)cc1)c1ccc(Br)cn1)NCc1ccc2nc[nH]c2c1	50µM*	nt	nt	-15%	nt	nt
O=C(NNC1=NS(=O)(=O)c2ccccc21)c1ccc([N+](=O)[O-])cc1	-6%	35µM*	-6%	11%	-6%	-21%
c1cncc(-c2nn3c(Cn4cnc5ccccc54)nnc3s2)c1	89µM*	?	-8%	?	4.7µM*	?
COc1ccc(C(c2nnnn2Cc2ccccc2)N2CCN(c3ccccc3)CC2)cc1 (configuration not stated)	-35%	-13%[12.7 µM]	79µM*	-1%	-6%	?
CCc1c(C(=O)NNC(=S)Nc2ccc(S(=O)(=O)Nc3ncccn3)cc2)csc1C	-13%	20µM*	1%	28%	-11%	-12%
Cc1cc(C)cc(NC(=O)CCCN2C(=O)C(c3ccccc3)Oc3cccnc32)c1 (configuration not stated)	?	11%[59 µM]	-14%	20%	24µM*	1%
Cn1c(/C(C#N)=C(\O)c2ccc([N+](=O)[O-])cc2)nc2ccccc21	?	-35%	nt	27%	24µM*	129%
Cc1ccc(C(=O)NCC(=O)OCC(=O)Nc2cc(S(=O)(=O)N3CCOCC3)ccc2C)cc1	-12%	?	10%	46%	0%	-6%
Cc1nnc(SC2CC(=O)N(c3ccccc3)C2=O)s1 (configuration not stated)	12%	8.9µM*	2%	-7%	?	99%
C=CC(=O)NCC1OCCc2ccccc21 (configuration not stated)	4%[11.4 µM]	16%[12.7 µM]	-8%	8%	-19%	?
CCN(c1ccccc1)S(=O)(=O)c1ccc(Cl)c(NC(=O)CN2CCCCCC2)c1	0.71µM*	-109%[59 µM]	50µM*	22µM*	-14%	-23%
Cc1cc(C)nc(NS(=O)(=O)c2ccc(NC(=O)CN3C(=O)c4ccccc4C3=O)cc2)n1	nt	?	-2%	nt	nt	0%
SMILES	JMJD2A Tudor inh	G9a inh	BAZ2B block	HP1b chromo inh	PLK1 PBD inh	12-LOX inh
CCN1C(=NCc2ccco2)N[C@@H](c2cccc(F)c2)C(C(=O)OC)=C1C	?	40µM*!	-39%	47%	-6%	?
CC(C)NC(=O)c1ccc2c(c1)nc1n2CCN(Cc2ccccc2)C1	nt	nt	nt	nt	nt	-3%
Cc1ccc(CN2CCN(/N=C/c3ccc(N(C)C)cc3)CC2)cc1	?	nt	?	?	8%	-7%
CN1CC(O)(C(O)C(O)C(O)CO)SC1=S (configuration not stated)	nt	nt	nt	nt	21µM*	-19%
Cc1c(NC(=O)Nc2ccc(Cl)c(Cl)c2)sc2nc3n(c(=O)c12)CCC(C)CC3 (configuration not stated)	-7%	3%[59 µM]	-1%	30%	nt	-22%
O=C(CCN1CCCCC1)c1ccccc1	-11%	?	29%	30%	15µM*	-6%
O=C(Nc1c(F)cc(F)cc1Br)C1CCCO1 (configuration not stated)	-6%	-10%[59 µM]	-3%	11%	-3%	-29%
O=C(CCN1CCN(C(c2ccccc2)c2ccccc2)CC1)N/N=C/c1ccc(O)cc1O	63µM*	?	?	-32%	2%	?
CCN(c1ccccc1)S(=O)(=O)c1ccc(OC)c(NC(=O)c2ccco2)c1	nt	nt	nt	nt	3%	11%
Cc1cccc(N2CCN(C(=O)c3ccc(Cl)c(S(=O)(=O)NCc4ccco4)c3)CC2)c1C	?	-11%[59 µM]	-38%	-9%	-10%	-4%
O=c1c2ccccc2[nH]c(=S)n1CCCn1ccnc1	-11%	?	-36%	33%	-7%	?
COC(=O)[C@H](CCSC)NC(=O)NCCc1ccccc1F	-9%	11%[59 µM]	-22%	33%	-9%	12%
Nc1c(C(=O)Nc2ccc(Br)cc2)sc2nc(-c3ccco3)ccc12	-1%	?	?	40%	-21%	?
NC(=O)c1sc2nc(-c3cccs3)ccc2c1N	-1%	35µM*	-21%	45%	?	0%
Cc1ccc(-c2nc3ccccc3[nH]2)cc1NC(=O)COc1ccc(Cl)cc1Cl	-1%	5%[59 µM]	-3%	19%	nt	2%
CCN(CC)S(=O)(=O)c1cccc(NC(=O)C2CC(=O)N(c3ccc4c(c3)OCCO4)C2)c1 (configuration not stated)	-21%	50µM*	-3%	-13%	3%	-11%
CCCOc1ccc(-c2nc(C#N)c(NCC3CCCO3)o2)cc1 (configuration not stated)	?	71µM*	50µM*	-29%	3%	10%
O=C(COC(=O)c1ccccc1O)Nc1ncc(Cl)cc1Cl	?	35µM*	50µM*	-11%	?	?
CCc1ccc(S(=O)(=O)/N=C2\C=CC(=O)c3ccccc32)cc1	nt	14µM*	35µM*	nt	nt	nt
Cc1cc(C)nc(SCNC(=O)c2ccc(F)cc2)n1	-35%	?	-1%	48%	-17%	-2%
O=c1cc(-c2ccc(O)cc2)oc2cc(O)cc(O)c12	-26%	21%[59 µM]	nt	15%	-16%	?
C=CCNC(=S)NNC(N)=S	nt	nt	nt	nt	nt	8.9µM*
